# Bioassay records: PubChem BioAssay, The Scripps Research Institute Molecular Screening Center
# MITF inh: MITF inhibitors, primary screen, biochemical, AlphaScreen, human. inhibition, % at 2.6 µM. hit rate 0.91% among 650,000. AlphaScreen MITF homodimerization, bead proximity signal. Microphthalmia-associated transcription factor (Homo sapiens), O75030. AID 1259374, 2018; in the data active = inhibition above about 50%
# FBW7 activator: FBW7 E3 ligase activators, primary screen, biochemical, AlphaScreen, human; AlphaScreen FBW7–phospho-cyclin E peptide binding, activator screen; hit rate 0.13% among 650,000; normalized activity (activation), % at 26.1 µM; F-box/WD repeat-containing protein 7 (Homo sapiens), Q969H0; in the data active = normalized activity above about 1.9%;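 also: purified mutant Fbw7 with reduced substrate affinity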
# GPR151 ag: activators of human GPR151, primary screen, cell-based, PathHunter beta-arrestin, luminescence; PathHunter beta-arrestin GPR151 cells; activation, % at 11.2 µM; hit rate 1% among 650,000; AID 1508602, 2020; in the data active = activation above about 4.9%
# Target sequence (Q8TDV0 whole entry, looked up): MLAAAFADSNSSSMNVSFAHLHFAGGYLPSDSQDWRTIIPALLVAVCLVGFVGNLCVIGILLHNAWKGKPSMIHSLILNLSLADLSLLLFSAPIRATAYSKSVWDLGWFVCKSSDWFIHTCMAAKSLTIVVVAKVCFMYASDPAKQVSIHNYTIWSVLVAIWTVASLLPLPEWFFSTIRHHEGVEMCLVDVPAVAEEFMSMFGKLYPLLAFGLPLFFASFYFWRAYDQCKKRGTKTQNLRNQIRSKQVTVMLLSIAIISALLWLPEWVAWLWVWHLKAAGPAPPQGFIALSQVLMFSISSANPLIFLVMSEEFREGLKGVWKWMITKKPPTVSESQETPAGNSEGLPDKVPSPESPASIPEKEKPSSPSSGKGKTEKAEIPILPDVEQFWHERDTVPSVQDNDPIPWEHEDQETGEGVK
# TEAD-YAP inh: TEAD-YAP interaction inhibition, primary screen, TEAD-YAP interaction inhibitor project, luminescence, HEK-TIYL cells | TEAD-Gal4/YAP UAS-luciferase luminescence | inhibition, % at 9.12 µM | hit rate 1.4% among 640,000; in the data active = inhibition above about 32%
# Hits are given with their value; 0 = inactive. A selection: hits, their analogues and other compounds. The true share with any hit is near 3.5%.
SMILES,MITF inh,FBW7 activator,GPR151 ag,TEAD-YAP inh
CC1CN(C2CCN(Cc3cc(Br)ccc3O)CC2)CC(C)O1 (configuration not stated),70.5,0,0,0
Cc1cc(NC(=O)C(=O)NC2CC2)ccc1Br,0,0,0,0
Oc1ccc(/C=N/Nc2nc(Nc3ccccc3)nc(Nc3ccccc3)n2)c(O)c1,0,0,0,50.8
Cc1cc(NCCO)n2c(nc3ccccc32)c1C#N,0,0,0,0
O=S(=O)(c1ccccc1)N1CCCC(c2nnc(Cc3ccccc3)s2)C1 (configuration not stated),0,0,0,0
CCCNC(=O)Cn1nc(CC)n2c(cc3ccsc32)c1=O,0,0,0,0
CCCCC(=O)Nc1sc2c(c1C#N)CCN(C(C)=O)C2,0,0,0,43
O=C(Nc1ccccc1C(F)(F)F)c1ccc(CN2CCN(c3ccccc3)CC2)cc1,0,0,0,47
COC(=O)c1ccccc1NC(=O)c1oc(=O)c2ccccc2c1-c1ccccc1,0,0,0,0
CCOc1ccc(/C=c2/sc3ncnn3c2=O)cc1OCC,0,0,0,0
CCOc1cc(/C=C2/C(=O)NC(=O)N(C)C2=O)cc(Br)c1O,0,0,0,0
Cc1ccc2nc(-c3cc(N)cc(N)c3)oc2c1,0,0,0,55.6
COc1cc([C@@H]2c3cc4c(cc3[C@H](O)[C@H]3COC(=O)[C@H]23)OCO4)cc(OC)c1OC,0,0,0,43
C(=N/Nc1nnc2c(n1)[nH]c1ccccc12)/c1c[nH]c2ccccc12,0,0,0,0
Cc1ccc(-c2csc3c(=O)n(CC(=O)Nc4ccc(Br)cc4F)cnc23)cc1,0,0,0,0
Cc1cc2nc3ccc(N(C)C)cc3nc2cc1N,57.8,0,0,32.4
CC(C)n1cnc2c(NCc3nc4ccccc4[nH]3)nc(Nc3ccc(N4CCOCC4)cc3)nc21,0,0,0,57
CC(=O)N(/C=C1\Sc2ccccc2C1=O)c1ccc(C)c(C)c1,0,0,0,86
CC(=O)c1cccc(NC(=O)/C(=C/c2ccco2)NC(=O)c2ccco2)c1,0,0,0,0
COc1ccc(OC)c(N2C(=O)NC(=O)/C(=C/c3ccsc3)C2=O)c1,0,0,0,0
CC(=O)c1c2c(n3cc4ccccc4cc13)C(=O)c1ccccc1C2=O,0,0,0,0
COC(=O)c1c(C)oc2c1cc(NS(=O)(=O)c1ccccc1)c1ccccc12,0,0,0,0
CN1CCN(Cc2cc(COCc3ccccc3)c3cccnc3c2O)CC1,100.5,0,0,73.8
COc1cccc(/C=C2\NC(=S)NC2=O)c1O,0,0,0,76
COc1ccc(C(=O)Nc2c3c(nn2-c2ccc([N+](=O)[O-])cc2)CSC3)cc1OC,0,0,0,0
SMILES,MITF inh,FBW7 activator,GPR151 ag,TEAD-YAP inh
CCOc1ccc(S(=O)(=O)Nc2ccc(OC)c(OC)c2)cc1,0,0,0,57
COc1ccc(NS(=O)(=O)c2ccc(Cc3ccc(S(=O)(=O)Nc4ccc(OC)cc4OC)cc3)cc2)c(OC)c1,0,0,0,37
Oc1ccccc1-c1cc(-c2ccccc2)no1,0,0,0,0
CCC(=O)Nc1sc2c(c1C(N)=O)CCC2,0,0,0,0
CCOc1cc(/C=C(/C#N)C(=O)Nc2ccc(O)cc2)cc(Br)c1O,0,0,0,56
CCOC(=O)c1ccc(Oc2nc(NC)nc(OC)n2)cc1,0,1.9,0,0
C#CCN1CCC(N2CCC(c3nc4ccccc4[nH]3)CC2)CCC1=O (configuration not stated),0,0,0,0
CC(=O)NC(c1ccco1)c1cc([N+](=O)[O-])c2cccnc2c1O (configuration not stated),55,0,0,0
COc1cc(Nc2cc(N3CCN(C(=O)c4ccco4)CC3)c3noc4c3c2C(=O)c2ccccc2-4)cc(OC)c1OC,0,0,0,40
CCC(C)(C)NC(=O)CN(C(=O)c1csnn1)c1ccc(Cl)cc1,0,0,0,0
CCc1nnc2n1N=C(c1ccc(OC)c(OC)c1)CS2,0,0,0,0
O=C(Nc1ccc2c(c1)oc1ccccc12)c1cc([N+](=O)[O-])ccc1Br,0,0,0,32.9
Cc1cccc(N2CCN(C(=O)c3cc(S(=O)(=O)N4CCCC4)cn3C)CC2)c1C,0,0,0,58
N/C(=N\N=C/c1ccc(O)cc1)c1ccccn1,0,0,0,93
COc1ccccc1CC(=O)Nc1cnc2cnc(-c3ccc(F)c(Cl)c3)cn12,0,1.9,0,0
Cc1cc(C)nc(/N=C(\N)Nc2ccccc2)n1,0,0,0,0
CC12CCC(Br)(C(Br)C1=O)C2(C)C (configuration not stated),0,0,0,0
NS(=O)(=O)c1ccc(Nc2nccc(NC3CCN(C(=O)C4CNCC4c4ccccc4)CC3)n2)cc1 (configuration not stated),0,0,0,0
Cc1cccc(NC(=O)COc2ccc(Cl)cc2Cl)c1,0,0,0,0
CCc1ccc2c(c1)[C@H]1OCC[C@H]1[C@@H](c1cccs1)N2,0,0,0,47
CC(=O)Oc1ccc2c(c1)O/C(=C\c1sccc1C)C2=O,0,0,0,88
c1ccc2c(c1)n(CCN1CCCCC1)c1ncnn21,0,0,0,0
O=[N+]([O-])c1ccc(N2CCN(S(=O)(=O)c3ccc(Cl)cc3)CC2)cc1NCCOc1ccc(Cl)cc1,0,0,0,0
O=C(c1ccccc1)N1CCC(N2CCCCCC2)CC1,0,0,0,0
O=C(O)CCNC(=S)NCc1ccccc1,0,0,0,0
SMILES,MITF inh,FBW7 activator,GPR151 ag,TEAD-YAP inh
COc1cc(/C=N/NC(=O)Cc2n[nH]c(=O)[nH]c2=O)cc(OC)c1O,0,0,0,0
N#C/C(=C\c1ccc(/C=C(\C#N)c2nn(CCO)c(N)c2C#N)cc1)c1nn(CCO)c(N)c1C#N,0,0,0,0
COc1cc(COc2ccc3c(C)cc(=O)oc3c2)cc(OC)c1OC,0,0,0,55.5
CCN1CCN(CCCOc2ccc(OC)cc2)CC1,0,0,0,0
COc1ccccc1N1C(=O)NC2CC1(C)Oc1ccc(Br)cc12 (configuration not stated),0,0,0,0
COc1ccc(NC(=O)c2cc(Br)ccc2Cl)cc1,0,0,0,0
Cc1cc(NCCCN2CCCC2=O)nc(N2CCOCC2)n1,0,7.4,0,0
CSc1nnc2c(n1)[nH]c1ccc(Cl)cc12,0,0,0,0
Cc1ccccc1-c1nc2s/c(=C3\C(=O)N(C)c4ccccc43)c(=O)n2n1,0,0,0,0
